{"source": "paper PMC4336329", "about": "(PLoS ONE, 2015)", "note": "In all, about 310,000 compounds went through this assay and about 14,000 (4.5%) showed an effect of 50% or more. Effects have a minus sign here. This excerpt belongs to a sample that is enriched for strong results.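 Further: peak tail current of the secondary pulse compared with the same well before compound.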"}
{"target": "human ether-à-go-go-related gene (hERG) potassium channel (human, UniProt Q12809)", "sequence (Q12809 whole entry, looked up)": "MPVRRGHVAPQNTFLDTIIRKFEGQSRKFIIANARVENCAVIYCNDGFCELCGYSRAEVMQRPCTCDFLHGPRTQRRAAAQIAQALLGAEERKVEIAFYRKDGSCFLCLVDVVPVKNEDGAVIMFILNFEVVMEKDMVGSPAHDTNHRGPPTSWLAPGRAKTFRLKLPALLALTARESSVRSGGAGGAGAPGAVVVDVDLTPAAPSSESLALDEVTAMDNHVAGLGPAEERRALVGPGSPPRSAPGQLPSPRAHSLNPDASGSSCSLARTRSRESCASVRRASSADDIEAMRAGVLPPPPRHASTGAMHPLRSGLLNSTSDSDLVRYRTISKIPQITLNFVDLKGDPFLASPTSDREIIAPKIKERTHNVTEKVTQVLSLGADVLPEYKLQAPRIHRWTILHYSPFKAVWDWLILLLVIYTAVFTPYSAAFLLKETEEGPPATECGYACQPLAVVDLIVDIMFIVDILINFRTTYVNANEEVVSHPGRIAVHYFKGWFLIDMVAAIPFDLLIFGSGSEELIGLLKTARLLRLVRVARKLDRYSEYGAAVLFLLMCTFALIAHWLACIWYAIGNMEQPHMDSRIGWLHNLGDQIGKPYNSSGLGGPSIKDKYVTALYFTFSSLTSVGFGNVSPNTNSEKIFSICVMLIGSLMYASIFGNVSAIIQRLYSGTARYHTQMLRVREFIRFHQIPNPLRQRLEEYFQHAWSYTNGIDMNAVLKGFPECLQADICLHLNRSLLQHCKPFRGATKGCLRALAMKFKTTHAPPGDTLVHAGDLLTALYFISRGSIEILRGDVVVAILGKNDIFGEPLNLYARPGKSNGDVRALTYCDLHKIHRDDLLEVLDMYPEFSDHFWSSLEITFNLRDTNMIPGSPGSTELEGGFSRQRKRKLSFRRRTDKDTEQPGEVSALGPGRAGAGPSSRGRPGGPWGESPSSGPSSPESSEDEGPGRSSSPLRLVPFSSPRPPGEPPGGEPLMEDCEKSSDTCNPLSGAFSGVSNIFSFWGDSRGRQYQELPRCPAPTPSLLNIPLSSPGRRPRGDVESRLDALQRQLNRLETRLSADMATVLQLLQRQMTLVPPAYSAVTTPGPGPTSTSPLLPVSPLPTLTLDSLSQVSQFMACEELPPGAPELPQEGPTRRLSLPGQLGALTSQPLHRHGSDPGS", "experiment": "primary screen, population patch clamp on CHO cells stably expressing hERG; higher = less effect of the substance", "units": {"hERG current change (%, negative = inhibition) at 10uM": "%"}}
{"smiles": "Cc1nnc(N2CCCC(C(=O)NCc3ccccc3F)C2)c2nn(-c3ccccc3)c(C)c12", "note": "(stereo not shown)", "hERG current change (%, negative = inhibition) at 10uM": -51.2}
{"smiles": "COc1ccc(CCNS(=O)(=O)c2ccc(S(=O)(=O)N3CCCC3)cc2)cc1OC", "hERG current change (%, negative = inhibition) at 10uM": -6.61}
{"smiles": "O=C(CSc1nnc(-c2ccccc2)c(-c2ccccc2)n1)NCc1ccco1", "hERG current change (%, negative = inhibition) at 10uM": -55.5}
{"smiles": "O=C(NCCOc1ccccc1F)c1ccc2c(=O)n3c(nc2c1)CCC3", "hERG current change (%, negative = inhibition) at 10uM": -20.8}
{"smiles": "O=C(/C=C/c1cccc([N+](=O)[O-])c1)NCCSCc1cccc(Cl)c1", "hERG current change (%, negative = inhibition) at 10uM": -18.9}
{"smiles": "NNC(=O)c1oc2nc(-c3cccs3)cc(-c3ccco3)c2c1N", "hERG current change (%, negative = inhibition) at 10uM": -69.8}
{"smiles": "COC(=O)C(C)Oc1ccc2c(c1)O/C(=C\\c1cccc(Br)c1)C2=O", "note": "(stereo not shown)", "hERG current change (%, negative = inhibition) at 10uM": -46.9}
{"smiles": "COCCN(C(=S)Nc1cc(C)cc(C)c1)C(C)c1cccnc1", "note": "(stereo not shown)", "hERG current change (%, negative = inhibition) at 10uM": -58.4}
{"smiles": "CCOC(=O)CC(NC(=O)c1cc2cc(Cl)cc(Cl)c2oc1=O)c1cccc([N+](=O)[O-])c1", "note": "(stereo not shown)", "hERG current change (%, negative = inhibition) at 10uM": -66.8}
{"smiles": "Cc1cc(C)cc(NC(=O)C2CCN(C(=O)[C@@H]3Cc4ccccc4CN3)CC2)c1", "hERG current change (%, negative = inhibition) at 10uM": -67.7}
{"smiles": "Cc1cc(-c2ccccc2)cc(C)[n+]1Cc1ccccc1.[O-][Cl+3]([O-])([O-])[O-]", "hERG current change (%, negative = inhibition) at 10uM": 5.38}
{"smiles": "COc1ccc(-c2noc(C(C)NS(=O)(=O)c3ccc(NC(C)=O)cc3)n2)cc1", "note": "(stereo not shown)", "hERG current change (%, negative = inhibition) at 10uM": 17.5}
{"smiles": "O=C(NCN1C(=O)C2C3C=CC(C3)C2C1=O)Nc1ccccn1", "note": "(stereo not shown)", "hERG current change (%, negative = inhibition) at 10uM": 9.67}
{"smiles": "COc1ccc(C(CNC(=O)c2cc3c(s2)CCC(C)C3)N2CCOCC2)cc1", "note": "(stereo not shown)", "hERG current change (%, negative = inhibition) at 10uM": -54}
{"smiles": "COc1ccccc1CN1CCN(C(=O)COc2ccccc2)CC1", "hERG current change (%, negative = inhibition) at 10uM": -8.47}
{"smiles": "Cc1ccc2nc3c(nc2c1C)C(O)=C3O", "hERG current change (%, negative = inhibition) at 10uM": 6.68}
{"smiles": "COc1ccc(C)c2sc(N(CCN(C)C)C(=O)c3cccc(N4C(=O)CCC4=O)c3)nc12.Cl", "hERG current change (%, negative = inhibition) at 10uM": -57.9}
{"smiles": "COC(=O)c1cc(S(=O)(=O)NCC2CCN(Cc3cccc(Cl)c3)CC2)c[nH]1", "hERG current change (%, negative = inhibition) at 10uM": -41.9}
{"smiles": "CC(=O)NC(NC(C)=O)c1cccc(OCc2ccccc2)c1", "hERG current change (%, negative = inhibition) at 10uM": 9.33}
{"smiles": "CCN(CC)c1ccc(C2C(C(=O)OCCOC)=C(C)NC3=C2C(=O)CCC3)cc1", "note": "(stereo not shown)", "hERG current change (%, negative = inhibition) at 10uM": -5.24}
{"smiles": "COc1ccccc1Nc1nc(N)nc(CSC(=S)N2CC(C)CC(C)C2)n1", "note": "(stereo not shown)", "hERG current change (%, negative = inhibition) at 10uM": -9.46}
{"smiles": "COc1ccc(S(=O)(=O)N=C2C=C(C)C(=O)C(C)=C2)cc1", "hERG current change (%, negative = inhibition) at 10uM": -8.48}
{"smiles": "COc1ccc(N2C(=O)/C(=C\\c3ccco3)N=C2SCC(=O)NC(C)C)cc1Cl", "hERG current change (%, negative = inhibition) at 10uM": 4.42}
{"smiles": "CC(=O)c1ccc(-n2nncc2C)cc1", "hERG current change (%, negative = inhibition) at 10uM": 19.8}
{"smiles": "CN1CCN(c2ccc(NC(=S)NC(=O)c3cccc4c(Br)cccc34)cc2)CC1", "hERG current change (%, negative = inhibition) at 10uM": 16.2}
{"smiles": "O=C(Nc1ccc(C(=O)O)cc1)/C(=C/c1ccc2c(c1)OCO2)NC(=O)c1cccc(Br)c1", "hERG current change (%, negative = inhibition) at 10uM": 7.25}
{"smiles": "COc1ccc(-n2c(O)c(C=NCCCn3ccnc3)c(=O)[nH]c2=O)cc1", "hERG current change (%, negative = inhibition) at 10uM": 14.1}
{"smiles": "Cc1ccc(C(=O)N2CCN(Cc3ccc4c(c3)OCO4)CC2)cc1C", "hERG current change (%, negative = inhibition) at 10uM": -14.4}
{"smiles": "CCOC(=O)C1(CCc2ccccc2)CCN(Cc2ccccn2)CC1", "hERG current change (%, negative = inhibition) at 10uM": -74.3}
{"smiles": "Cc1cccc(NC(=O)CNC(=O)CN2CCN(C)CC2)c1C", "hERG current change (%, negative = inhibition) at 10uM": 7.6}
{"smiles": "Cc1ccc(CNC(=O)CCn2cc(-c3ccc(F)cc3)nc2-c2ccncc2)cc1", "hERG current change (%, negative = inhibition) at 10uM": -50.1}
{"smiles": "CN(CCCN1CCOCC1)C(=O)c1ccc2nc(Cc3cccc(Cl)c3)oc2c1", "hERG current change (%, negative = inhibition) at 10uM": -6.26}
{"smiles": "COCCn1c(C)cc(C2=NNC(=Nc3ccc(Cl)cc3Cl)SC2)c1C", "hERG current change (%, negative = inhibition) at 10uM": 7.57}
{"smiles": "CC(C)Cn1c(N)c(C(=O)COC(=O)c2cc(C(F)(F)F)nc3ccccc23)c(=O)n(C)c1=O", "hERG current change (%, negative = inhibition) at 10uM": 0.872}
{"smiles": "COc1ccc(CN(CC(=O)NCc2ccc(F)cc2)C(=O)c2ccco2)cc1", "hERG current change (%, negative = inhibition) at 10uM": -61.7}
{"smiles": "Cc1ccc([N+](=O)[O-])c(OCCN2CCNCC2)c1.O=C(O)C(=O)O", "hERG current change (%, negative = inhibition) at 10uM": -14.6}
{"smiles": "Cc1ccc(C)c(N/C(N)=N/c2nc(C)cc(C)n2)c1", "hERG current change (%, negative = inhibition) at 10uM": -34.2}
{"smiles": "O=C1C(CSCc2ccccc2)NC(=S)N1c1ccccc1", "note": "(stereo not shown)", "hERG current change (%, negative = inhibition) at 10uM": 16}
{"smiles": "O=S(=O)(Nc1ccc2nc(-c3ccco3)[nH]c2c1)c1ccccc1", "hERG current change (%, negative = inhibition) at 10uM": -58.4}
{"smiles": "O=C(NCCN1CCOCC1)c1cccc(S(=O)(=O)N2CCCCCC2)c1", "hERG current change (%, negative = inhibition) at 10uM": 7.38}
{"smiles": "CN(C(=O)COC(=O)C1c2ccccc2Oc2ccccc21)C1CCS(=O)(=O)C1", "note": "(stereo not shown)", "hERG current change (%, negative = inhibition) at 10uM": 4.56}
{"smiles": "Cc1cc(N2CCC(C(=O)N3CCN(c4cccc(C)c4C)CC3)CC2)n2ncnc2n1", "hERG current change (%, negative = inhibition) at 10uM": -68.7}
{"smiles": "Cc1ccccc1NC(=O)Nc1nc2ccc(S(C)(=O)=O)cc2s1", "hERG current change (%, negative = inhibition) at 10uM": -2.53}
{"smiles": "COc1ccc(NC(=O)COC(=O)c2cc(Cl)ccc2O)cc1S(=O)(=O)N1CCCCC1", "hERG current change (%, negative = inhibition) at 10uM": 10.5}
{"smiles": "CCN(CC)CC(C)CNC(=O)C1(O)c2ccccc2NC(=O)N1c1ccc(Cl)c(Cl)c1", "note": "(stereo not shown)", "hERG current change (%, negative = inhibition) at 10uM": 3.31}
{"smiles": "O=C(O)c1ccc2c(=O)n3c(nc2c1)/C(=C/c1ccccc1Br)CC3", "hERG current change (%, negative = inhibition) at 10uM": 4.66}
{"smiles": "CNC(=S)Nc1cc(S(=O)(=O)Nc2cc(Cl)ccc2Cl)ccc1N1CCCC1", "hERG current change (%, negative = inhibition) at 10uM": -12.4}
{"smiles": "Cc1cc(C)n(C(=O)CNC(=O)C2COc3ccccc3O2)n1", "note": "(stereo not shown)", "hERG current change (%, negative = inhibition) at 10uM": 14.5}
{"smiles": "Cc1cccc(NC(=S)N(CCc2ccncc2)C(C)C)c1C", "hERG current change (%, negative = inhibition) at 10uM": -8.61}
{"smiles": "COc1ccc(S(=O)(=O)N2CCCC2=O)cc1N(C)S(C)(=O)=O", "hERG current change (%, negative = inhibition) at 10uM": 13.8}
{"smiles": "C=CCOc1ccc(CN(C)c2ccc(S(=O)(=O)N3CCN(C)CC3)cc2[N+](=O)[O-])cc1", "hERG current change (%, negative = inhibition) at 10uM": 6.82}
{"smiles": "CCn1c(SCc2ccc(C(=O)Nc3nccs3)cc2)nnc1-c1ccc(NC(C)=O)cc1", "hERG current change (%, negative = inhibition) at 10uM": 1.21}
{"smiles": "NC(=O)CCn1c(C(=O)c2ccc(Cl)cc2)c2ccccc2[n+]1[O-]", "hERG current change (%, negative = inhibition) at 10uM": -23.7}
{"smiles": "CCN1CCN(C(CNS(=O)(=O)c2ccc(C)cc2)c2cccnc2)CC1", "note": "(stereo not shown)", "hERG current change (%, negative = inhibition) at 10uM": -35.9}
{"smiles": "CCOC(=O)C1CCCN(C(=O)c2cc(Nc3ccc(OC)c(OC)c3)nc3ccccc23)C1", "note": "(stereo not shown)", "hERG current change (%, negative = inhibition) at 10uM": -14.9}
{"smiles": "O=C(O)/C=C/c1ccc2c(c1)OCCO2", "hERG current change (%, negative = inhibition) at 10uM": -25}
{"smiles": "CC(=O)CCS(=O)(=O)c1ccc(C)c(C)c1", "hERG current change (%, negative = inhibition) at 10uM": 1.19}
{"smiles": "O=S(=O)(NCC(c1cccnc1)N1CCOCC1)c1ccccc1", "note": "(stereo not shown)", "hERG current change (%, negative = inhibition) at 10uM": 4.6}
